The full ranking holds about 33,000 sequences; the median of “E-score (-0.5 to 0.5)” is about -0.054, and the highest 2% start at about 0.35. Many of the other results were omitted from the sample, so the highest values are more common in it than they were.
Target: T1, Stb5 (UniProt P38699)
T1 sequence: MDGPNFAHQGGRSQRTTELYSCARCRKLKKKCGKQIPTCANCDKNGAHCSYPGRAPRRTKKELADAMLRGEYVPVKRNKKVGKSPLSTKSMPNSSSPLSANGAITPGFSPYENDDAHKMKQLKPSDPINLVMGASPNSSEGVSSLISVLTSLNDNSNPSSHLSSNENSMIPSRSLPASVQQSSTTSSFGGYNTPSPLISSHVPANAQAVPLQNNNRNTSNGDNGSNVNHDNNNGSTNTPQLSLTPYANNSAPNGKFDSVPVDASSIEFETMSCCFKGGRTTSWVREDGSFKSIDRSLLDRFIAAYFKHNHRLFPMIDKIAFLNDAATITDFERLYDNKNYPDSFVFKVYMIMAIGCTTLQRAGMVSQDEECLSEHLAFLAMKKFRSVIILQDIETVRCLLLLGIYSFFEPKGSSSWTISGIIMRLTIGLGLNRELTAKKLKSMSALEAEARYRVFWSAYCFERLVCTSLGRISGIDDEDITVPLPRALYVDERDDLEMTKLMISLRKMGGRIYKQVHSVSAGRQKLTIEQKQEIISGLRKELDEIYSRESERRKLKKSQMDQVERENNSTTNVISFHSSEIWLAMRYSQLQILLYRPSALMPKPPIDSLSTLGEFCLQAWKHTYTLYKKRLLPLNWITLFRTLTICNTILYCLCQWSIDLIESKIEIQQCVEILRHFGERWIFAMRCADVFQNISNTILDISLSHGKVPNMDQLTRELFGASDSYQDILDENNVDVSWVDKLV
Experiment: PBM E-score (8-mer binding enrichment) (E-score (-0.5 to 0.5)); higher = stronger / more preferred TF binding
Conditions: protein concentration: 200 nM; construct: GST-full length
How it was run: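 Yeast transcription factors carrying a GST tag, as full-length proteins or DNA-binding domains, were produced by PURExpress in vitro transcription/translation. About 100-200 nM protein was applied to universal all-10-mer Agilent arrays, double-stranded by primer extension on fresh or once-stripped slides. Bound protein was detected with fluorescent anti-GST, and scans were normalised with masliner. The Universal PBM Analysis Suite gave each ungapped eight-base word, pooled with its reverse complement, an E-score, a modified Wilcoxon-Mann-Whitney statistic.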

Row | Sequence | PBM E-score
1 | AACACATA | -0.222
2 | CGGTATTC | 0.275
3 | AACGCCCG | 0.24
4 | CTGAATCA | -0.177
5 | CGGAGTGA | 0.391
6 | CCCGTTTA | 0.188
7 | AGCATCGC | 0.0104
8 | CTTGTCTA | -0.11
9 | AACAGTTG | -0.0985
10 | AACGAACC | -0.116
11 | AGGCGGAA | 0.131
12 | GACCCCCA | -0.201
13 | ACGGGCCT | 0.376
14 | GGAGCCAA | 0.00764
15 | AACGGAGC | 0.242
16 | CGGGCTCC | 0.0609
17 | ATACCGAG | 0.224
18 | CGCGGCTA | 0.3
19 | CAGCAGGG | -0.0502
20 | CACCGGAG | 0.379
21 | ATAATACA | 0.0704
22 | GCCGGTGA | 0.316
23 | AACCGACC | 0.244
24 | GGGTTTTA | 0.322
25 | AACCCCAT | 0.156
26 | AAGCACCT | -0.21

Row | Sequence | PBM E-score
27 | CCAATATA | -0.07
28 | ATGCCGAC | 0.386
29 | GAGCGGAA | 0.308
30 | AGGCGGTC | 0.258
31 | CAGAGTGG | -0.19
32 | AGTCGGAC | 0.398
33 | ACCAAGCA | -0.0711
34 | GGCGGCAC | 0.343
35 | CGGGCGGA | 0.359
36 | GGGGTATA | 0.26
37 | ACCGGGTC | 0.19
38 | GAAGCGGA | 0.282
39 | AAAAAGTC | 0.175
40 | CCCCCGCG | 0.325
41 | AACGGGGC | 0.294
42 | CATACCGC | 0.307
43 | CCGCCGAA | 0.347
44 | CACCAGCG | -0.06
45 | GTAGTAAC | 0.12
46 | CCGGTGAC | 0.292
47 | GGTTTGGA | 0.0254
48 | GCGCGAAA | 0.0664
49 | ATGTCCGA | 0.412
50 | TAGTCCGA | 0.309
51 | GAAGGTCA | -0.15
52 | ATAGCACC | 0.396

Row | Sequence | PBM E-score
53 | CGGAAATC | 0.0555
54 | CCGAACTA | 0.177
55 | CAAGGCCG | 0.236
56 | CCCCGGTC | 0.369
57 | GAAGCCGC | 0.202
58 | GCAAGCCC | 0.117
59 | CTATCACC | 0.216
60 | CGGTGGTA | 0.441
61 | ATTCCCGG | 0.319
62 | GTACCGAC | 0.382
63 | CTCGGAGA | 0.136
64 | GGTCCGAC | 0.411
65 | GTCGTTAA | -0.0792
66 | AGATCGGA | 0.335
67 | AGCACGAC | -0.2
68 | CACCGGCC | 0.318
69 | CTCCTCTC | -0.308
70 | AAAGGCCT | -0.115
71 | AGTCCGAG | 0.237
72 | AGTCCGCA | 0.323
73 | AGGACGTA | -0.182
74 | GTAAGATA | 0.0697
75 | AATCAATT | -0.151
76 | AGAGAAGC | -0.27
77 | ACCGCGAT | 0.346
78 | ATAAAGAG | -0.0867

Row | Sequence | PBM E-score
79 | ACGAGGCA | -0.206
80 | AGCCGGCG | 0.248
81 | TGCCCCAA | -0.123
82 | GGCCGGCA | 0.289
83 | ACATTAGA | -0.214
84 | GTCGGATA | 0.371
85 | CTCCGCCA | 0.293
86 | AGTACCGG | 0.367
87 | CCTATCAG | -0.131
88 | ACCGGGCC | 0.306
89 | AACCCTCC | -0.0222
90 | CTTCAGTC | -0.0437
91 | AACCGATC | 0.106
92 | CGCCACAC | 0.0326
93 | AATTCCCA | -0.261
94 | TAGCTGCA | -0.191
95 | AGTCTCAT | -0.154
96 | TCGTGGAA | 0.00034
97 | GCACCGCA | 0.361
98 | GGAGTTTA | 0.362
99 | GTTCGATA | -0.036
100 | ATTTCACA | -0.157
101 | TAGATTGA | 0.0223
102 | ATGCCGGG | 0.287
103 | CGCATAAA | -0.127
104 | AATACCGT | 0.438

Row | Sequence | PBM E-score
105 | TCAGCAGA | -0.329
106 | CCGCCGAG | 0.28
107 | AACGTCCG | 0.375
108 | CGGCTTAA | 0.351
109 | AATACTGC | -0.0596
110 | ACCACCGA | 0.357
111 | CAAACCCG | 0.216
112 | CACTTGCG | -0.0879
113 | ATACCCCG | 0.392
114 | TGTGGGAA | -0.16
115 | AGTCTGGG | -0.291
116 | AGTTCAGC | -0.299
117 | GTCTTCCA | -0.125
118 | ATAGCCCA | -0.245
119 | ATAATCCA | -0.0209
120 | ACACTATG | -0.13
121 | AGGCCGCC | 0.324
122 | AGTGCCGG | 0.407
123 | GGCCACGA | 0.111
124 | CGGCCGCA | 0.235
125 | AGTCCGAA | 0.299
126 | CCCGACAA | 0.328
127 | AGACTTAA | -0.288
128 | CACAGCGG | 0.286
129 | AAACGAAC | -0.193
130 | CCCGAACC | 0.144

Row | Sequence | PBM E-score
131 | AGGTGTTA | 0.381
132 | CTTCGAGC | -0.0166
133 | CATCGGAC | 0.34
134 | GGCCCGCC | 0.303
135 | ATGCACTA | -0.0627
136 | ACGACGCG | -0.0646
137 | AGCGGGGC | 0.356
138 | CTGCTATA | 0.0793
139 | AAGGCTTG | -0.305
140 | CTACCGAA | 0.0544
141 | AGTGCTAA | -0.043
142 | CGGGAGGC | -0.136
143 | GACCGCAC | 0.18
144 | ACCCACTA | 0.0277
145 | AATGAGAG | -0.228
146 | CCCGTGAC | 0.155
147 | CGCTTGGA | -0.0324
148 | CCTGCTGA | -0.216
149 | ATGAACCA | -0.252
150 | CACCGCAG | 0.344
151 | GCGATTCA | 0.00506
152 | ACCCCGGA | 0.308
153 | CTCGATGC | -0.2
154 | ATACCCCA | -0.0468
155 | CGGCGGTC | 0.355
156 | AGTCCGAC | 0.436

Row | Sequence | PBM E-score
157 | CTAGCACC | 0.336
158 | AATGCCAT | -0.0216
159 | CATTGGCC | -0.214
160 | CGTGATAC | -0.0683
161 | CCATCGGG | 0.262
162 | ATAGTACC | 0.359
163 | GGCAGTAC | 0.0214
164 | GGGGCATA | 0.083
165 | GTCCACAC | 0.162
166 | AGATAAGC | -0.142
167 | CAGTTCGG | 0.206
168 | ATATCGGA | 0.166
169 | ATTCCGTC | 0.141
170 | TAAATCTA | -0.0639
171 | ACATCCGC | 0.339
172 | ATTGCCGA | 0.318
173 | GAAGAATA | -0.123
174 | GCCCCCGC | 0.256
175 | AGCGGGAA | 0.357
176 | AACGACGG | 0.242
177 | AAAACGCG | 0.0108

Source: the supplement of paper PMC3334620
